PubChem BioAssay AID1259415 (National Center for Advancing Translational Sciences (NCATS), 2018)
Among all 410,000 compounds or so, about 18,000 (4.4%) were called active. Inconclusive results (about 7%) are left out. Shown is part of a subset that was picked to be rich in actives. A number with no mark means an inactive call. No stated cut-off is given here; in the data, active means activity change below about -60%; inconclusive means no clear call, values can overlap the other calls; inactive means above about -39%.
On the % scale 0 is the no-effect control and ±100 the full control effect.

Assay: qHTS Assay for inhibitors of the human cytomegalovirus (HCMV)
Conditions: HFF cells, HCMV-luciferase reporter, 72 h; at 57.5 µM; stronger effect = lower value
In short: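 HFF cells seeded 16 h at 37C, treated with compounds, infected with luciferase-reporter HCMV at MOI 1 PFU/cell; luciferase read at 72 h post infection, normalized to buffer-only and Salinomycin controls.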
In the case of `COC(=O)CCNc1ccc2c(c1)OCCO2`, the activity change, negative = inhibition is reported as -79.1% (active).
`COc1ccccc1/C=C/c1nc(C#N)c(NC(C)c2ccccc2)o1` (stereo not given) showed an activity change, negative = inhibition of 81.4%.
In the case of `CCc1cccc(-n2nnc(-c3nsc(NC(=O)c4ccc(C)cc4)n3)c2C)c1`, the activity change, negative = inhibition is reported as -39.1%.
In the case of `CC(C(=O)N1CCN(c2ccccc2F)CC1)c1ccc([N+](=O)[O-])cc1` (stereo not given), the activity change, negative = inhibition is reported as -11.5%.
Compound `COc1ccc(CN2C(=O)CC(Cc3ccc(C)cc3)C2=O)cc1OC` (stereo not given) has an activity change, negative = inhibition of -12.9%.
For `COc1ccc(CCNC(=O)CSCc2ccc(Br)cc2)cc1OC`, the activity change, negative = inhibition was -9.05%.
Work on `COc1ccc(-n2ncc3c2CC(C)(C)CC3NC(=O)CCc2c(C)nn(C)c2C)cc1` (stereo not given) yielded an activity change, negative = inhibition of -35%.
`CCN(CCCNC(=O)Cn1ncc2c([nH]c3ccccc32)c1=O)c1cccc(C)c1` gave an activity change, negative = inhibition of 19.5%.
Compound `Cn1c(=O)n(Cc2c(F)cccc2Cl)c(=O)c2c1nc1n2CCN1c1ccc(F)cc1` has an activity change, negative = inhibition of 17.8%.
Compound `CCn1cc(C(=O)OCC(=O)Nc2cccc(C)c2)c(=O)c2ccc(C)nc21` has an activity change, negative = inhibition of 37.7%.
In the case of `CC[n+]1cc(C)ccc1/C=C/c1ccc(N(C)C)cc1`, the activity change, negative = inhibition is reported as -99.4% (active).
Compound `COc1ccccc1NC(=O)CSC1=Nc2ccccc2C2=NC(CC(=O)NCc3cccs3)C(=O)N12` (stereo not given) has an activity change, negative = inhibition of 11.4%.
Compound `CCOC(=O)C1CCCN(C(=O)Cn2ncc3c(C)n(Cc4ccc(F)cc4)c(C)c3c2=O)C1` (stereo not given) has an activity change, negative = inhibition of -24.7%.
`O=C(N/N=C/c1ccc(O)c(O)c1)C1c2ccccc2Oc2ccccc21` showed an activity change, negative = inhibition of 23.9%.
In the case of `CCCn1c(NCc2ccccc2F)nc2ccccc21`, the activity change, negative = inhibition is reported as 49.2%.
`CCCCn1c(N)c(N(CCC(C)C)C(=O)COC(=O)c2cccnc2OCC)c(=O)[nH]c1=O` gave an activity change, negative = inhibition of -5.28%.
For `Cc1ccc2[nH]c3c(=O)n(CC(=O)NC(C)C)ncc3c2c1`, the activity change, negative = inhibition was 5.38%.
`CCOc1ccccc1NC(=O)CSc1ncc(S(=O)(=O)c2ccc(C(C)(C)C)cc2)c(=O)[nH]1` showed an activity change, negative = inhibition of -2.52%.
With `CCOC(=O)c1c(NC(C)=O)c2c3c(sc2n1Cc1c(C)cc(C)cc1C)CCCC3` the activity change, negative = inhibition was -73.8% (active).
In the case of `Cn1c(C(=O)NCCCN2CCN(c3cccc(Cl)c3)CC2)cc2c(=O)n(C)c3ccccc3c21`, the activity change, negative = inhibition is reported as -68.6% (active).
In the case of `CC(C)OCCCNc1ncnc2c1[nH]c1ccc(F)cc12`, the activity change, negative = inhibition is reported as -79% (active).
In the case of `CCCCCCc1cc2cc(-c3nnc(-c4ccccc4)o3)c(=O)oc2cc1O`, the activity change, negative = inhibition is reported as -100% (active).
With `CCOc1ccc(NC(=O)CC2C(=O)N(c3cccc(OC)c3)C(=O)N2C2CCCCC2)cc1` (stereo not given) the activity change, negative = inhibition was 7.53%.
Compound `Cc1cccc(OCCNC(=S)NC(=O)c2cccnc2)c1` has an activity change, negative = inhibition of -37.9%.
`CN(C)C(CNC(=O)c1cccc(S(=O)(=O)N2CCc3ccccc3C2)c1)c1ccccc1` (stereo not given) showed an activity change, negative = inhibition of 6.73%.
In the case of `Nc1ccc(-c2sc(N)nc2-c2ccccc2)cc1`, the activity change, negative = inhibition is reported as -103% (active).
`CCOC(=O)c1c(C2CC2)csc1NC(=O)CSCc1c(C)noc1C` showed an activity change, negative = inhibition of 42.9%.
For `COc1cc(/C=C/c2ccc(/C=C/c3cc(OC)c(OC)c(OC)c3)cc2)cc(OC)c1OC`, the activity change, negative = inhibition was -35.4%.
With `CC1CCN(c2ccc3c(c2)S(=O)(=O)c2cc(C(=O)O)ccc2C3=O)CC1` the activity change, negative = inhibition was 22.6%.
`S=C(Nc1ccc2c(c1)OCO2)N1CCCC1` gave an activity change, negative = inhibition of 17.6%.
`O=C(Cc1ccc(Cl)cc1)NCC(c1cccs1)S(=O)(=O)c1ccc(Cl)cc1` (stereo not given) showed an activity change, negative = inhibition of -8.05%.
With `O=C(O)c1ccc(Nc2nc(-c3ccccc3)c3cc(Br)ccc3n2)cc1` the activity change, negative = inhibition was 27.8%.
For `O=C1NC(Cc2ccccc2)c2nc3ccc(Br)cc3c(=O)n2-c2cc3ccccc3cc21` (stereo not given), the activity change, negative = inhibition was 17%.
Work on `Cc1cc(C)c(NC(=O)CCc2c(C)nc3c(c(C)nn3C(C)(C)C)c2C)c(C)c1` yielded an activity change, negative = inhibition of 3.32%.
With `CCOC(=O)NN1C(=O)c2ccccc2NC1c1ccccc1O` (stereo not given) the activity change, negative = inhibition was 54.6%.
`O=C1OCCC1=COCCCCOC=C1CCOC1=O` showed an activity change, negative = inhibition of 19%.
With `CC(C)c1nc2sc3c(c2c(=O)n1N)CC(C)(C)OC3` the activity change, negative = inhibition was -18.9%.
For `CC(C)S(=O)(=O)c1csc(NC(=O)Nc2ccc(Cl)cc2)c1Cl`, the activity change, negative = inhibition was -93.2% (active).
For `CCOCCN(C=O)c1cccc(OC)c1`, the activity change, negative = inhibition was 18%.
`COc1cc(C2C(C(=O)Nc3ccc(F)cc3)=C(C)Nc3nc(CCCO)nn32)cc(OC)c1OC` (stereo not given) gave an activity change, negative = inhibition of 8.48%.
`Cc1ccccc1NC(=O)CN1C(=O)C(C)(C)c2ccccc21` showed an activity change, negative = inhibition of -4.1%.
In the case of `COc1ccc(-c2nc(Cn3c(=O)cc(C)c4c(C)nn(-c5ccccc5)c43)c(C)o2)c(OC)c1`, the activity change, negative = inhibition is reported as -2.37%.
For `CCn1cc(NC(=O)Nc2ccc(OC)c(OC)c2)c(C(N)=O)n1`, the activity change, negative = inhibition was -11.8%.
`CSc1ccc(CCNC(=O)c2ccc3c(c2)nc2n3CCOC2)cc1` gave an activity change, negative = inhibition of 11.7%.
`COc1ccc2[nH]c3nc(SCC(=O)NC4CC4)nnc3c2c1` showed an activity change, negative = inhibition of 13.8%.
In the case of `O=C(/C=C/c1ccc(Cl)c([N+](=O)[O-])c1)c1cccnc1`, the activity change, negative = inhibition is reported as -80.5% (active).
`COc1ccc(NC(=O)C2(C)Cc3c(-c4cccc(NC(C)=O)c4)ccnc3O2)cc1OC` (stereo not given) gave an activity change, negative = inhibition of 16%.
With `O=C(Nc1c(C(=O)N2CCCCC2)cnn1-c1ccccc1)c1ccco1` the activity change, negative = inhibition was 22.9%.
With `COc1ccc(N2CCN(C(=O)c3cccs3)CC2)cc1` the activity change, negative = inhibition was 57.6%.
With `CN(C(=O)COC(=O)Cn1cnc2c1c(=O)n(C)c(=O)n2C)C1(C#N)CCCCC1` the activity change, negative = inhibition was 40.8%.
Work on `Cc1ccc(CCNC(=O)c2ccc3c(c2)nc2n3CCC(C)C2)cc1` (stereo not given) yielded an activity change, negative = inhibition of 14.9%.
For `Cc1ccc(OC(=O)CSc2nnc(-c3cccs3)o2)cc1`, the activity change, negative = inhibition was 3.01%.
In the case of `C=CCN(CC=C)S(=O)(=O)c1ccc(C(=O)Nc2sc3c(c2C(N)=O)CCCCC3)cc1`, the activity change, negative = inhibition is reported as -93.4% (active).
With `CCOC(=O)N/N=C/c1cccnc1` the activity change, negative = inhibition was -60.5% (active).
With `CCCCc1c(-c2ccc(Br)cc2)ncn1CCc1ccccc1OC` the activity change, negative = inhibition was -102% (active).
With `COc1ccc(C)cc1NC(=O)c1[nH]c(C)c(C(C)=O)c1C` the activity change, negative = inhibition was 106%.
Work on `O=C1CSC(=O)N1CCOCCN1C(=O)CSC1=O` yielded an activity change, negative = inhibition of 11.3%.
In the case of `Cc1ccc(C)c(N2CCN(Cc3nnc(-c4ccccc4)o3)CC2)c1`, the activity change, negative = inhibition is reported as 27.7%.
In the case of `O=C(CCn1c(=O)c2sccc2n(Cc2ccc(F)cc2)c1=O)NCc1ccc2c(c1)OCO2`, the activity change, negative = inhibition is reported as 14.2%.
Work on `CCOC(=O)c1c(C)[nH]c(C)c1S(=O)(=O)N1CCCC(C(=O)NCc2ccccc2Cl)C1` (stereo not given) yielded an activity change, negative = inhibition of -15.8%.
Work on `COc1ccccc1N1CC(C(=O)Nc2nnc(SCC(=O)NC(C)C)s2)CC1=O` (stereo not given) yielded an activity change, negative = inhibition of 45.2%.
`CCOC(=O)c1[nH]c(C)c(CCC(=O)NCc2ccccc2C)c1C` gave an activity change, negative = inhibition of -16.4%.
In the case of `N#CC1=C(SCc2ccc(C#N)cc2)N=C(N)C(c2nc(-c3ccccc3)cs2)C12CCCCC2` (stereo not given), the activity change, negative = inhibition is reported as -98.4% (active).
For `COc1ccc(-c2csc(Nc3ccc(O)cc3)n2)cc1`, the activity change, negative = inhibition was -72.3% (active).
`O=C(O)c1cc2c(cc1NC(=O)c1c(F)cccc1Cl)OCCCO2` gave an activity change, negative = inhibition of -29.4%.
For `Cc1ccc2nc(NC(=O)c3nc(SCc4ccccc4F)ncc3Cl)sc2c1`, the activity change, negative = inhibition was 16.7%.
`COc1ccc(-c2nnc(SCC(=O)Nc3ccccc3C)o2)cc1OC` gave an activity change, negative = inhibition of 45.3%.
With `CCOC(=O)C1(S(=O)(=O)c2ccc(Cl)cc2)CCN(Cc2ccccc2)CC1` the activity change, negative = inhibition was -98.6% (active).
`Cc1ccc(-c2cc(=O)c3ccc(F)cc3[nH]2)cc1` showed an activity change, negative = inhibition of 3.06%.
Compound `Cn1c(=O)c2c(nc(NCCc3ccccc3)n2Cc2ccccc2Br)n(C)c1=O` has an activity change, negative = inhibition of 6.41%.
With `COc1ccc(OC)c(-c2csc(-c3c(N)c(C(=O)c4ccccc4)n4ccccc34)n2)c1` the activity change, negative = inhibition was 5.78%.
`O=S(=O)(c1ccc(Cl)cc1)c1nnn2c1nc(NC1CCCC1)c1sccc12` gave an activity change, negative = inhibition of 21.2%.
For `Cc1ccc(NC(=O)CN(C)C(=O)c2ccc(Cl)c(S(=O)(=O)NCc3ccco3)c2)cc1`, the activity change, negative = inhibition was -35%.
In the case of `COc1cc2[nH]c(=S)n(Cc3ccc(F)cc3)c(=O)c2cc1OC`, the activity change, negative = inhibition is reported as -63.8% (active).
`C=CCOc1cccc(CNCc2cccnc2)c1` gave an activity change, negative = inhibition of 21.4%.
With `Cc1ccc(N2CCN(C(=O)CCc3c(C)nc4c(c3C)c(=O)n(C)c(=O)n4C)CC2)c(C)c1` the activity change, negative = inhibition was -5.59%.
`Cc1ccc(-c2nn3c(=O)cc(CN4CCN(C(=O)Nc5cccc(C(F)(F)F)c5)CC4)nc3s2)cc1` showed an activity change, negative = inhibition of 10.5%.
`Cc1cccc(C(=O)Nc2ccc(-c3nc4ncccc4o3)cc2C)c1` showed an activity change, negative = inhibition of 24.6%.
For `Cc1ccc(Cl)cc1N(C)C(=O)C1CCCN(c2ncnc3onc(-c4ccc(F)cc4)c23)C1` (stereo not given), the activity change, negative = inhibition was -73.3% (active).
For `CC(=O)Nc1ccc(S(=O)(=O)N2CCN(CCCOc3cc(C)ccc3C)CC2)cc1`, the activity change, negative = inhibition was -65.9% (active).
`CCOC(=O)Cc1ccc(NC(=O)Nc2c[nH]c(=O)[nH]c2=O)cc1` gave an activity change, negative = inhibition of 8.88%.
For `Cc1nnc(SCC(=O)N2c3ccccc3C(C)(c3ccc(Cl)cc3)CC2(C)C)s1` (stereo not given), the activity change, negative = inhibition was -74.1% (active).
In the case of `CCN(CC)c1ccc(NC(=O)CN2CCN(c3ccccn3)CC2)cc1`, the activity change, negative = inhibition is reported as 28.5%.
With `CSc1ccc(C2C(C(=O)Nc3ccccc3)=C(C)Nc3nc4ccccc4n32)cc1` (stereo not given) the activity change, negative = inhibition was 8.38%.
`O=C(Nc1c(Cl)c(C2CC2)nn1-c1ccccc1)C(Cl)(Cl)Cl` showed an activity change, negative = inhibition of 12.3%.
`Cc1cc(C)n(CC(=O)Nc2ccc([N+](=O)[O-])cc2)n1` gave an activity change, negative = inhibition of -4.15%.
With `Cc1cc2nn(-c3ccc(Cl)cc3)nc2cc1NC(=O)C(C)C` the activity change, negative = inhibition was -64.3% (active).
Compound `Cc1nc2ccccc2c2oc(C(=O)NCCCN3CCC(C)CC3)cc12` has an activity change, negative = inhibition of 52.7%.
Compound `CC(Sc1ccc(S(=O)(=O)N2CCN(C)CC2)cn1)C(=O)NC1CCCC(C)C1C` (stereo not given) has an activity change, negative = inhibition of -4.06%.
For `CCOC(=O)CNc1nc(Cl)nc(Nc2ccc(OC)cc2OC)n1`, the activity change, negative = inhibition was -6.89%.
